From PubChem BioAssay (NCI)
This is part of a sample that, as a whole, favours compounds with a hit. Of some 83,000 tested, about 20% had one in any assay.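 How to read the values: 0–100, growth inhibition (40 = 60% inhibited); 0, no net growth; -100 to 0, cell death (-40 = 40% of starting cells died; -100 = all dead).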 Active and inactive are the calls of the source. The calls were made as follows: active = growth percent below 10; inactive = the rest.

Tested on: MDA-MB-435 melanoma
Assay: NCI-60 one-dose screen, 48 h (100 = growth as untreated, 0 = no growth, -100 = all killed)
Conditions: 10 µM unless noted

Row | SMILES | growth
1 | CN1CCN(c2ccc(-c3cnc4c(-c5csc6ccccc56)cnn4c3)cc2)CC1 | -46.1% (active)
2 | O=CN1N=C(c2ccc(Nc3ccnc4cc(Cl)ccc34)cc2)CC1c1ccccc1 (configuration not stated) | 8.64% (active)
3 | Cc1nc2ccccc2c(/C=C/c2ccccc2)c1C(=O)/C=C/c1ccc(C(F)(F)F)cc1 | -82.6% (active)
4 | Cc1ccc(-c2nc(N3CCN(C(=O)c4ccc(OC(F)(F)F)cc4)CC3)c3ccccc3n2)cc1 | 92.5% (inactive)
5 | C[C@H]1[C@H]2[C@H]3CC[C@@H]4[C@@]5(C)CC[C@H](O)C(C)(C)[C@@H]5CC[C@@]4(C)[C@]3(C)CC[C@]23CO[C@]1(C)[C@@H](C(=O)/C=C\c1cccnc1)C3 | 34.5% (inactive)
6 | COC(=O)[C@H](C)NC(=O)NC(=O)NC(=O)CI | 63% (inactive)
7 | CC(=O)OC[C@H]1OC(Sc2sc(C(=O)c3ccc(C)cc3)c(N)c2-c2nc3ccccc3s2)[C@H](OC(C)=O)[C@@H](OC(C)=O)[C@@H]1OC(C)=O (some centres not stated) | 77.4% (inactive)
8 | COc1ccc(-c2nc(NN)c3c(C)nn(-c4ccc(F)cc4)c3n2)cc1 | 0.816% (active)
9 | O=C(Nc1ccc(OS(=O)(=O)c2ccc(F)cc2)cc1)c1ccc(Cl)cc1 | 117% (inactive)
10 | CC1CN(C2CCCCC2)C(=S)N(c2ccccc2)C1=O (configuration not stated) | 105% (inactive)
11 | N#Cc1c(-c2ccc(Cl)cc2)nc2c(c(-c3ccccc3)nn2-c2ccccc2)c1-c1ccc(O)cc1 | 49% (inactive)
12 | COc1ccc(/C=N/Nc2cc(=O)[nH]c3ccc(Cl)cc23)cc1 | 43.2% (inactive)
13 | CC(=O)CC[C@H]1C(=O)N[C@@H](C(C)C)C(=O)N[C@@H](Cc2cc(O)cc(F)c2)C(=O)N2CCC[C@H](N2)C(=O)O[C@H](/C(C)=C/C=C/C(=O)OC(C)(C)C)C/C=C/C=C/[C@H](O)[C@H](C)[C@H]1O | 43% (inactive)
14 | O=C1CCC(C(=O)NCCNCCNC(=O)C2CCC(=O)N2)N1 (configuration not stated) | 104% (inactive)
15 | Nc1nn(C(=O)Nc2ccc(Cc3ccccc3)cc2)c2ccc(Cl)cc12 | 53.3% (inactive)
16 | COc1cc(/C=C/c2ccccc2)cc(OC)c1 | 103% (inactive)
17 | CC1Cc2ccccc2N1NC(=O)c1ccc(Cl)c(S(N)(=O)=O)c1 (configuration not stated) | 102% (inactive)
18 | CC1(C)C2CC1C1(/C=N\Nc3ccccc3)C(C2)C(C#N)(C#N)C1(C#N)C#N (configuration not stated) | 104% (inactive)
19 | COc1ccc(NC(=O)n2nc(/C=C\c3ccc(O)c(OC)c3)cc2/C=C\c2ccc(O)c(OC)c2)cc1 | -36.3% (active)
20 | CN1CCN(c2ccc(-c3ccc4ncc(C#N)c(Nc5ccc(F)c(Cl)c5)c4c3)cn2)CC1 | 81.6% (inactive)
21 | O=c1[nH]c2c(ccc3cnccc32)c2c1CCC2 | -60.1% (active)
22 | COc1nc2ccccc2cc1-c1nc2c(cnn2-c2ccc(Br)cc2)c(=O)[nH]1 | -74.8% (active)
23 | Cn1cc(C(=O)c2nc(-c3cn(C)c4ccc(F)cc34)no2)c2cc(F)ccc21 | 111% (inactive)
24 | Cc1cccc(OCC(O)CN2CCN(c3ccc(Cl)cc3)CC2)c1 (configuration not stated) | 111% (inactive)

Tested on: SW-620 colon
Assay: as above
Conditions: 10 µM unless noted

Row | SMILES | growth
25 | O=C(CS(=O)c1oc(-c2cccs2)nc1S(=O)(=O)c1ccc(Br)cc1)c1ccccc1 (configuration not stated) | 97.7% (inactive)
26 | Cc1cccc2c(=O)c3c(sc12)c(NCc1ccccc1)nc1ccccc13 | 95.5% (inactive)
27 | COc1ccc2c(c1)c(-c1nn3cc(-c4cccs4)nc3s1)cn2C | 82.3% (inactive)
28 | CCOC(=O)/C(C#N)=C\Nc1ccc2ncnc(Nc3ccc(Cl)cc3Cl)c2c1 | 100% (inactive)
29 | CCCCCCNC(=O)Oc1ccc(/C(=C(\C)c2ccc(Cl)cc2)c2ccc(OCCN3CCCCC3)cc2)cc1 | 7.33% (active)
30 | CCN(CC)S(=O)(=O)c1ccc(NC(=O)CSc2nnc(C)n2-c2ccccc2)cc1 | 105% (inactive)
31 | CN(C)c1ccc2nc3ccc(=[N+](C)C)c([N+](=O)[O-])c-3sc2c1 | 24.4% (inactive)
32 | COc1ccc(-c2nn(C(=O)c3cc(OC)c(OC)c(OC)c3)c3cc(N)ccc23)cc1 | 31.6% (inactive)
33 | O=C(Nc1ccc(I)cc1F)c1cc(I)ccc1O | 10.8% (inactive)
34 | COc1cc2oc(-c3ccc(O)cc3)cc(=O)c2c(O)c1-c1c(OC)cc(O)c2c(=O)cc(-c3ccc(O)cc3)oc12 | 25.2% (inactive)
35 | CCCCOc1nc2ccc(OC)cc2cc1-c1cc(-c2ccc(Cl)cc2)nc(-c2ccc(Cl)cc2)c1 | 102% (inactive)
36 | COc1ccc(/C=C(/C#N)n2nnc3cccc(F)c32)cc1 | 11.9% (inactive)
37 | O=C(Cc1ccc(F)c(Cl)c1)Nc1cc(C2(C(F)(F)F)CC2)nn1Cc1ccccc1 | 82.7% (inactive)
38 | COc1ccc2nc(NCCCNCCO)c3sc4ccc(F)cc4c(=O)c3c2c1 | -66.4% (active)
39 | CN1CCN(c2ccc(-c3cnc4c(-c5csc6ccccc56)cnn4c3)cc2)CC1 | -5.95% (active)
40 | O=CN1N=C(c2ccc(Nc3ccnc4cc(Cl)ccc34)cc2)CC1c1ccccc1 (configuration not stated) | 31.8% (inactive)
41 | Cc1nc2ccccc2c(/C=C/c2ccccc2)c1C(=O)/C=C/c1ccc(C(F)(F)F)cc1 | -32.9% (active)
42 | Cc1ccc(-c2nc(N3CCN(C(=O)c4ccc(OC(F)(F)F)cc4)CC3)c3ccccc3n2)cc1 | 97% (inactive)
43 | C[C@H]1[C@H]2[C@H]3CC[C@@H]4[C@@]5(C)CC[C@H](O)C(C)(C)[C@@H]5CC[C@@]4(C)[C@]3(C)CC[C@]23CO[C@]1(C)[C@@H](C(=O)/C=C\c1cccnc1)C3 | 32.3% (inactive)

Row | SMILES | growth
44 | COC(=O)[C@H](C)NC(=O)NC(=O)NC(=O)CI | -33.4% (active)
45 | CC(=O)OC[C@H]1OC(Sc2sc(C(=O)c3ccc(C)cc3)c(N)c2-c2nc3ccccc3s2)[C@H](OC(C)=O)[C@@H](OC(C)=O)[C@@H]1OC(C)=O (some centres not stated) | 53.4% (inactive)
46 | COc1ccc(-c2nc(NN)c3c(C)nn(-c4ccc(F)cc4)c3n2)cc1 | 22.9% (inactive)
47 | O=C(Nc1ccc(OS(=O)(=O)c2ccc(F)cc2)cc1)c1ccc(Cl)cc1 | 108% (inactive)
48 | CC1CN(C2CCCCC2)C(=S)N(c2ccccc2)C1=O (configuration not stated) | 103% (inactive)
49 | N#Cc1c(-c2ccc(Cl)cc2)nc2c(c(-c3ccccc3)nn2-c2ccccc2)c1-c1ccc(O)cc1 | 54.4% (inactive)
50 | COc1ccc(/C=N/Nc2cc(=O)[nH]c3ccc(Cl)cc23)cc1 | 37.9% (inactive)
51 | CC(=O)CC[C@H]1C(=O)N[C@@H](C(C)C)C(=O)N[C@@H](Cc2cc(O)cc(F)c2)C(=O)N2CCC[C@H](N2)C(=O)O[C@H](/C(C)=C/C=C/C(=O)OC(C)(C)C)C/C=C/C=C/[C@H](O)[C@H](C)[C@H]1O | 25.4% (inactive)
52 | O=C1CCC(C(=O)NCCNCCNC(=O)C2CCC(=O)N2)N1 (configuration not stated) | 94.8% (inactive)
53 | Nc1nn(C(=O)Nc2ccc(Cc3ccccc3)cc2)c2ccc(Cl)cc12 | 81.8% (inactive)
54 | COc1cc(/C=C/c2ccccc2)cc(OC)c1 | 100% (inactive)
55 | CC1Cc2ccccc2N1NC(=O)c1ccc(Cl)c(S(N)(=O)=O)c1 (configuration not stated) | 105% (inactive)
56 | CC1(C)C2CC1C1(/C=N\Nc3ccccc3)C(C2)C(C#N)(C#N)C1(C#N)C#N (configuration not stated) | 101% (inactive)
57 | COc1ccc(NC(=O)n2nc(/C=C\c3ccc(O)c(OC)c3)cc2/C=C\c2ccc(O)c(OC)c2)cc1 | 27.1% (inactive)
58 | CN1CCN(c2ccc(-c3ccc4ncc(C#N)c(Nc5ccc(F)c(Cl)c5)c4c3)cn2)CC1 | 53.4% (inactive)
59 | O=c1[nH]c2c(ccc3cnccc32)c2c1CCC2 | -11.9% (active)
60 | COc1nc2ccccc2cc1-c1nc2c(cnn2-c2ccc(Br)cc2)c(=O)[nH]1 | 19.5% (inactive)
61 | Cn1cc(C(=O)c2nc(-c3cn(C)c4ccc(F)cc34)no2)c2cc(F)ccc21 | 90.6% (inactive)
62 | Cc1cccc(OCC(O)CN2CCN(c3ccc(Cl)cc3)CC2)c1 (configuration not stated) | 104% (inactive)
